Compound activity from PubChem BioAssay.
An excerpt weighted towards active compounds, which were near 9.3% of everything screened.
HCV inh: inhibitors of hepatitis C virus infection; Huh7.5.1 HCVcc-Cre infection, luciferase reporter, 44 h; Potency, µM (top dose mostly 41.8 µM), for the others: top-dose activity change, negative = inhibition, usual class: inhibitors; 340,000 tested, 3.4% active; also: potency is read from the fitted curve at half-maximal effect
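1,000 cells/well; 4 h culture; + compound; + HCVcc-Cre (~0.5 moi); 44 h; luciferase substrate, RT 15 min; read 15 sec.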
VACV mCherry inh: inhibitors of vaccinia virus infection (mCherry reporter signal). Vaccinia virus mCherry reporter infection, fluorescence. AID 720579. Potency, µM (titrated, usually from 36.5 µM), inactives show at the highest dose activity change, negative = inhibition, hits mostly inhibitors. 310,000 tested, 0.63% active; calls by dose curve; tested in A549 cells; also: potency is read from the fitted curve at half-maximal effect; nearly all actives have a fitted effect of over 35% in size
Vaccinia Venus: vaccinia inhibition (Venus reporter). Vaccinia virus Venus reporter expression, fluorescence. Potency, µM (doses to about 36.5 µM), for the others: at the highest dose activity change, negative = inhibition, most hits filed as inhibitors. 330,000 tested, 0.46% active. AID 720580; calls by dose curve; tested in A549 cells; also: potency is read from the fitted curve at half-maximal effect; nearly all actives have a fitted effect of over 30% in size
Sm TGR block: inhibitors of Schistosoma mansoni thioredoxin glutathione reductase. purified TGR, DTNB reduction, TNB absorbance 405 nm. Potency, µM (titrated, usually from 114 µM), for the others: top-dose activity change, negative = inhibition, usual class: inhibitors. 360,000 tested, 3% active. Q962Y6; also: potency is read from the fitted curve at half-maximal effect; nearly all actives have a fitted effect of over 60% in size
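TGR 20 nM + NADPH 100 uM (dispensed conc.), cpd preinc 15 min RT; start with NADPH (500 uM addition) then DTNB (15 mM addition). Kinetic TNB absorbance, 405 nm filter. Four-parameter Hill fit across titration.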
FMDV antiviral: blocks foot and mouth disease virus; Potency, µM (highest dose often 57.9 µM), without a hit: at the top dose activity change, negative = inhibition, actives largely listed as inhibitors; 410,000 tested, 1.2% active; AID 1159524; FMDV antiviral cell-based qHTS; calls by dose curve; tested in HEK293T cells; also: read-out not given here; potency is read from the fitted curve at half-maximal effect; nearly all actives have a fitted effect of over 45% in size
HCMV antiviral: inhibitors of human cytomegalovirus. HFF cells, HCMV-luciferase reporter, 72 h; hits give low values. activity change, negative = inhibition, % at 57.5 µM. 410,000 tested, 4.5% active. AID 1259415; in the data active = activity change below about -60%; inconclusive = no clear call, values can overlap the other calls; inactive = above about -39%
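Compounds were evaluated in HFFs infected with an HCMV luciferase reporter virus (MOI 1 PFU/cell). Luciferase in lysates collected 72 h post infection served as the replication measure.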
* hit, by the source's call; i = inactive; ? = inconclusive; nt = no result given; [ ] = remark or other dose. Unless noted, calls follow the shape of the dose curve; as a rule, active = well fitted curve in the direction sought with a large enough effect; inconclusive = small, poorly fitted or top-dose-only effect, or another doubt; inactive = no such curve, though single readings can be large; an effect the other way counts as inactive or inconclusive. % is scaled to controls: 0 for no effect and ±100 for the full control effect.

SMILES | HCV inh | VACV mCherry inh | Vaccinia Venus | Sm TGR block | FMDV antiviral | HCMV antiviral
Cc1cc(=O)[nH]c(SCC(=O)c2ccc(O)c(O)c2)n1 | 12% | -1% | -6% | 18µM* | -4% | 20
CCOCCCNC(=S)NCCCNc1nc2c(C)cc(C)cc2cc1C#N | 13% | nt | nt | 15% | 22% | -32
COc1ccc(C(=O)Nc2cc(C(=O)c3ccccc3)c(C)oc2=O)cc1 | 0% | nt | nt | 6.3µM* | ? | 19
O=C(CCCC(=O)N/N=C/c1ccccc1C(=O)O)N/N=C/c1ccccc1C(=O)O | 10% | nt | nt | 3% | -1% | -19
CC(C)CC(CO)NS(=O)(=O)c1cccc(Cl)c1F (stereo not given) | -21% | i | -5% | nt | -8% | -20
CC1CCCN(C(=O)N2c3ccccc3Sc3ccccc32)C1 (stereo not given) | -19% | nt | nt | -20% | -30% | -68*
O=C(/C=C/c1ccco1)NC(=S)Nc1cc(-c2nc3ccccc3s2)ccc1Cl | -1% | i | -29% | ? | 6% | 280
COc1ccc(NS(=O)(=O)c2ccc(N/N=C/c3ccc(N4CCOCC4)cc3)c([N+](=O)[O-])c2)cc1 | 13% | -7% | 4% | -8% | 44% | 56
O=C(O)c1cc(/C=C/c2ccc(N3CCOCC3)cc2)nc2ccccc12 | 2% | i | -1% | 40% | 10µM* | -13
Clc1ccc2ncc(-c3nnnn3-c3ccccc3)c(-c3ccccc3)c2c1 | 2.8µM* | nt | nt | 4% | 0% | -36
CCc1ccc(-c2nc(NC(=O)c3ccc(OCC(=O)Nc4ccc(F)cc4)c(OC)c3)sc2C)cc1 | ? | i | -9% | -4% | -15% | 6
Cn1nnc(NC(=S)NC(=O)c2ccco2)n1 | 19% | i | -7% | ? | 7% | 8
CC(C)C[C@H](NC(=O)c1nc[nH]c1C(=O)NC(c1ccccc1)c1ccccc1)C(=O)OCc1ccccc1 | ? | ? | ? | 14% | 0% | 18
CCOc1ccc(C2C(C(=O)c3ccc(C)o3)=C(O)C(=O)N2CCN2CCOCC2)cc1OC (stereo not given) | 23% | nt | nt | 50µM* | 1% | 39
Cc1ccccc1N1CC(c2nc3ccccc3n2CCC2CCCCC2)CC1=O (stereo not given) | nt | -10% | ? | -11% | ? | ?
FC(F)(F)c1ccc(-c2nc3ccccc3s2)cc1 | nt | i | 3% | nt | -5% | ?
O=[N+]([O-])/C=C\c1ccc(N2CCOCC2)cc1 | ? | nt | nt | nt | 18µM* | -27
COc1ccc2nc(-c3ccccc3)[nH]c(=O)c2c1 | 2.8µM* | i | -12% | nt | 37% | 23
O=C(COC(=O)c1ccccc1Br)NCc1cccs1 | 9% | i | -6% | nt | 21% | -10
CCS(=O)(=O)NCCc1sc2nc(-c3ccc(OC)cc3)nn2c1C | nt | ? | ? | -10% | -25% | ?
NC(c1csc(Nc2ccc(C(F)(F)F)cn2)n1)C1CCCCC1 (stereo not given) | nt | ? | ? | nt | -28% | -102*
Nc1ncc(Br)cc1S(=O)(=O)Nc1cc(C(F)(F)F)cc(C(F)(F)F)c1 | ? | ? | ? | -17% | -9% | -101*
CCc1cc(SC#N)cc(C)c1NC(=O)CCl | ? | ? | ? | 10µM* | -21% | -96*
COc1ccc(NC(=O)c2ccc(-c3ccccc3)cc2)cc1NS(=O)(=O)c1ccc(F)cc1 | 4µM* | -30% | ? | 6% | ? | -95*
COc1ccc(NC(=O)COC(=O)C(NC(=O)c2ccc(C)cc2)C(C)C)cn1 (stereo not given) | -17% | i | -9% | nt | 6% | -5
SMILES | HCV inh | VACV mCherry inh | Vaccinia Venus | Sm TGR block | FMDV antiviral | HCMV antiviral
O=C(Cn1cnc2ccccc21)Nc1ccc(SC(F)F)cc1 | 8.9µM* | -7% | -23% | -3% | ? | -10
COc1ccc(N=Nc2nc3cc(Br)c(Br)cc3n2C)c(OC)c1 | ? | -6% | 53% | 45µM* | 31% | -16
CCOC(=O)c1cnc2c(C)cccc2c1NCc1ccco1 | 11µM* | i | -6% | -35% | nt | -39
COc1cccc(CNC(=O)c2cc(C)nc3ccccc23)c1 | -20% | i | -8% | -3% | 5% | 23
C=CCn1c(C)cc(-c2csc(NCC)n2)c1C | 10µM* | -1% | 19% | -6% | 8% | -63*
Cn1c(=O)[nH]c(Nc2ccccc2)c([N+](=O)[O-])c1=O | -2% | -12% | -1% | 13% | 2% | -94*
COC(=O)c1ccccc1NC(=O)Cn1c(=O)n(CCCC(=O)NCc2ccccc2Cl)c(=O)c2ccccc21 | nt | -11% | -2% | 22% | -24% | 21
CC(=O)Oc1c(I)cc(I)cc1C(=O)Nc1ccc(Cl)cc1 | ? | 10µM* | ? | 2% | ? | -99*
CC1(Cc2ccccc2Cl)C(=O)Nc2cc(-c3ccccc3Cl)ccc21 (stereo not given) | nt | i | -8% | nt | -24% | 1
CN1CCc2c(sc(NC(=O)c3ccc(S(=O)(=O)N4CCCC4)cc3)c2C(N)=O)C1 | -11% | nt | nt | 100µM* | -2% | -28
COc1cc(OC)c2c(-c3cccc(-c4ccc(OC)c(F)c4)c3)cc(=O)oc2c1 | ? | ? | ? | nt | -8% | -68*
Cc1c(C(=O)Nc2cccc(C(F)(F)F)c2)oc2ccc(S(=O)(=O)N3CCOCC3)cc12 | ? | nt | nt | 0% | ? | -2
Cc1ccnc(SCc2cn3c(C)cc(C)nc3n2)n1 | 13% | nt | nt | -2% | 13% | 5
COc1ccc(C(=O)N2c3cc4c(cc3C(C)=CC2(C)C)OCO4)cc1 | ? | nt | -19% | -15% | ? | ?
Cn1nc(C(F)(F)F)c2cc(NC(=O)OCc3ccc(F)cc3)sc21 | 10µM* | ? | -29% | 13% | ? | -35
CCOc1ccc(NC(=O)c2cnc(N3CCCCC3)c3ccccc23)cc1 | nt | -8% | -11% | 2% | -24% | 13
Cc1cccc(OCC(=O)NCc2nnc3ccc(C(F)(F)F)cn23)c1C | -19% | nt | nt | -14% | -9% | 0
Cc1cccc2c1OCC/C2=N\NC(=O)COc1ccccc1Cl | -10% | nt | nt | 14% | 63% | 36
O=C(NCc1ccco1)/C(=C/c1ccc(C(F)(F)F)cc1)c1nc2ccccc2[nH]1 | ? | nt | nt | -28% | 21% | -25
CCOC(=O)c1c(C)[nH]c(C)c1S(=O)(=O)NCC(=O)NCc1ccccc1Cl | nt | -11% | 0% | 48% | 11% | 2
CCN1CC(=O)Nc2cc(S(=O)(=O)N3CCOCC3)ccc21 | -6% | -12% | 2% | -21% | -13% | -60*
O=C1c2ccccc2CCCC12N=NCC2c1cccc2ccccc12 (stereo not given) | 2.8µM* | nt | nt | 1% | ? | -12
Fc1cccc(Cl)c1Cn1nnc2c(NCc3ccncc3)ncnc21 | 10µM* | i | -15% | ? | ? | ?
CCOC(=O)c1cn(CC)c2cc(N3CCOCC3)c(F)cc2c1=O | -22% | nt | -16% | -2% | -8% | 21
COc1ccc(CN2C[C@@H](CO)O[C@@H](n3cnc4c(NC5CCC5)ncnc43)C2)cc1 | nt | i | -6% | nt | 0% | -31
CCn1c2ccc(F)cc2c2nnc(SCCN3CCCCC3)nc21 | 14µM* | -4% | -21% | -2% | -25% | 37
